# Compounds with a hit are over-represented: about 12% of the library has one in this group of screens.
# CHOP inhibitor = inhibitors of CHOP promoter induction, primary screen, cell-based, unfolded protein response, luciferase reporter; inhibition, % at 10 µM; CHO-K1 CHOP-promoter luciferase, tunicamycin-induced, 15-18 h; 3.8% of 220,000 active; AID 2732, 2010;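 active means compounds that reduced the stress-induced luciferase reporter signal by more than about 70% of percent inhibition, limit read from the data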;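 further: 0% = tunicamycin plus vehicle and 100% = wells without tunicamycin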
# Arbovirus anti = antivirals against arbovirus infection, primary screen, cell-based, full library, 10K replicate subset | AID 1251, 2008 | 0.37% of 200,000 active | arbovirus infection cell-based antiviral screen | inhibition, % at 10 µM; in the data active means inhibition above about 30%
# WT yeast gro inh = growth inhibition of WT strain, primary screen, mitochondrial fusion inhibitor project, WT and mutant strains, chemical genetic; AID 1362, 2008; inhibition, % at 10 µM; 2.1% of 190,000 active; mitochondrial fusion phenotypic screen; in the data active means inhibition above about 58%; tested in S. cerevisiae
# L major viab = Leishmania major promastigote growth inhibition, primary screen; 9% of 200,000 active; inhibition, % at 10 µM; Leishmania major promastigotes, resazurin fluorescence viability; in the data active means inhibition above about 50%;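 further: promastigotes grown with compound for 44 hours at 28 °C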
# Active calls of the source: *; nt = not tested or not shown.
SMILES,CHOP inhibitor,Arbovirus anti,WT yeast gro inh,L major viab
O=C(NC(NC(=S)Nc1cccc(Cl)c1)C(Cl)(Cl)Cl)OCc1ccccc1 (configuration not stated),109.3*,-21.8,50.0,100.2*
COc1cc(OC)cc(C(=O)N2CCC(n3c(C)nc4cc(F)ccc43)CC2)c1,17.1,10.3,68.7*,8.0
COc1ccc(Cc2nn[nH]n2)cc1,30.4,5.3,91.4*,-7.5
COc1c(Cl)cc(Cl)cc1C(=O)Nc1ccc(NC(C)=O)cc1,0.0,-18.8,1.1,59.5*
COc1cc(NC(=O)CN2C(=O)CN(C)C2=O)c(C)cc1[N+](=O)[O-],24.9,-3.7,7.3,1.2
Cc1ccc2cc(CN(CC3CCCO3)C(=S)Nc3ccccc3)c(=O)[nH]c2c1C (configuration not stated),16.9,26.6,21.8,67.0*
Fc1ccc(COc2ccccc2CNCc2ccncc2)cc1,11.8,-3.5,-8.4,98.3*
c1ccc(-n2cnnc2SCc2cn3ccsc3n2)cc1,10.4,-1.9,17.6,-6.1
Cc1ccc(S(=O)(=O)N2CCN(Cc3cc(C(C)C)ccc3O)CC2)cc1,50.3,30.4*,51.3,-1.8
O=C(COC(=O)c1ccccc1Br)Nc1cc(S(=O)(=O)N2CCOCC2)ccc1N1CCCC1,7.3,19.7,2.8,29.5
Cn1c(=O)n(CCc2ccccc2)c(=O)c2c1nc1n2CCCN1CCc1ccccc1,6.7,-23.8,67.1*,28.3
COc1ccccc1C(=O)NC(=S)NNC(=O)c1sc2ccccc2c1Cl,88.6*,-7.0,5.5,90.0*
N=c1n(CCN2CCCC2)c2ccccc2n1CC(O)c1ccc(Cl)c(Cl)c1 (configuration not stated),-31.5,-35.4,-1.8,100.3*
COC(=O)c1cccc(NC(=O)CN2CCOCC2)c1,71.7*,-0.1,-6.7,-4.2
Cc1cc(Nc2cccc(C(F)(F)F)c2)n2nc(C)nc2n1,22.8,-9.1,79.1*,-4.5
Cc1cc(C)c(S(=O)(=O)c2c(C)cccc2C)c(Cl)n1,16.9,-1.9,16.2,100.3*
CC(C)N(C(=O)CSc1nnc(Cn2nnc3ccccc32)n1C)C(C)C,2.6,6.5,-5.0,-1.7
Cc1ccc(-c2nnc(Nc3ccccc3)c3ccccc23)cc1S(=O)(=O)NCC1CCCO1 (configuration not stated),22.4,-19.5,3.3,80.3*
Cc1ccc(CSC2=NCCN2C(=O)c2ccc(S(=O)(=O)N(C)C)cc2)cc1,-3.6,2.5,8.4,12.7
COc1ccccc1NC(=S)NNC(=O)c1c(Cl)c(C)nn1C,-33.4,5.0,65.2*,-1.8
CC(C)(C)CC(=O)NC(=S)N1CCCCCC1,6.7,4.8,5.2,-1.1
CC(C)(C)NC(=S)N/N=C/c1cccnc1,-9.9,nt,nt,nt
Cc1ccc(Oc2nc3c(c(=O)n(Cc4ccccc4F)c(=O)n3C)n2C)cc1,94.0*,5.4,0.8,12.2
CCOC(=O)C(=O)NNc1cccc(C)c1C,6.8,-37.0,13.2,-6.6
O=C(NCc1nc2ccccc2[nH]1)C1=C[C@@H](c2ccccc2)C[C@@H](OCCCCO)O1,-0.4,0.1,-5.1,14.9
SMILES,CHOP inhibitor,Arbovirus anti,WT yeast gro inh,L major viab
CC1CCCCN1c1nnc(NC(=O)c2cc(-c3ccc(Br)cc3)on2)s1 (configuration not stated),43.2,42.4*,68.2*,18.9
O=[N+]([O-])c1ccc(S(=O)(=O)Nc2ccc(-c3csc(-c4ccccc4)n3)cc2)cc1,18.9,-44.2,95.4*,21.8
CCc1ccc(C(=O)Nc2ccc(S(=O)(=O)Nc3nc(C)cc(C)n3)cc2)o1,30.8,106.0*,nt,-2.9
CN1C(=O)CSC1=NC12CC3CC(CC(C3)C1)C2,72.7*,3.7,9.8,-1.8
CCOC(=O)C1CCN(C(=S)Nc2ccc(Cl)cc2C)CC1,25.7,0.6,10.3,-0.3
O=C(O)c1ccc(Cn2cnc3sc4c(c3c2=O)CCCC4)cc1,21.0,3.6,-5.0,5.6
CCOc1ccc2cc(C3CC(c4ccco4)=NN3S(C)(=O)=O)c(Cl)nc2c1 (configuration not stated),17.1,nt,nt,nt
COc1ccc([N+](=O)[O-])c(S(=O)(=O)c2ccccc2)n1,106.5*,nt,nt,nt
COc1ccccc1NS(=O)(=O)c1ccc2oc(SCc3ccc(F)cc3)nc2c1,38.7,7.0,38.9,3.3
COc1ccccc1N1CCN(C(=O)CSc2ncccc2-c2nc3ccccc3[nH]2)CC1,35.7,-4.0,-5.4,50.4*
Cn1c(-c2ccco2)n[nH]c1=S,-7.0,2.3,10.5,-5.3
CSCCC(NS(=O)(=O)c1ccc(Cl)cc1)C(=O)OCC(=O)c1c(C)[nH]c2ccccc12 (configuration not stated),-13.1,-29.2,10.8,48.1
CN1CCN(C(=S)NC(CC(=O)c2ccccc2)c2ccccc2)CC1 (configuration not stated),1.3,nt,nt,nt
CCCCc1ccc(-n2c(Cc3cccs3)n[nH]c2=S)cc1,76.5*,-6.7,73.7*,1.8
Cn1c(SCC(=O)NNC(=O)Nc2ccccc2)nnc1-c1ccccc1,-2.7,nt,nt,nt
COc1ccc(C(=O)c2ccc(Cl)cc2)c2ccccc12,49.4,-9.4,18.7,-5.2
CC1CN(c2nc3ccccc3nc2C(C#N)C(=O)OC2CCCCC2)CC(C)O1 (configuration not stated),-1.0,-3.8,59.6*,64.2*
CC(C)(C)c1ccccc1NC(=O)c1c(O)c2cccc3c2n(c1=O)CC3,13.4,-23.1,-5.4,13.7
C=CCN1C(=O)CSc2ccc(C(=O)N3CCC(C)CC3)cc21,18.1,0.0,18.1,-4.1
COc1ccc(C(=O)/C=C/C(=O)N(CC(=O)NC2CCCCC2)CC2CCCO2)c(O)c1 (configuration not stated),107.9*,-4.7,36.1,12.3
CCCCNC(=O)CCN1N=C(c2ccccc2)CCC1=O,-7.3,16.1,-13.4,-5.8
Cc1ccccc1CSc1nnc(-c2ccncc2)o1,19.4,-26.4,-2.6,-10.3
CC(C)n1c(CSCc2ccc(Cl)cc2Cl)n[nH]c1=S,19.1,7.3,64.8*,6.3
CCN=c1scc(-c2ccc(F)cc2)n1/N=C/c1ccccn1,5.3,7.7,48.1,24.6
COc1ccccc1CNC(=O)c1ccccc1N,34.7,8.8,9.4,-3.3
SMILES,CHOP inhibitor,Arbovirus anti,WT yeast gro inh,L major viab
C=CCOC(=O)C1=C[C@H](c2coc3ccccc3c2=O)C[C@H](OCc2ccc(CO)cc2)O1,12.7,1.6,-25.0,15.8
CCOc1ccc(-c2nc(-c3ccc(OC)cc3)no2)cc1OCC,19.5,0.5,10.0,14.5
COc1ccc(/C=N/Nc2nc(NCc3ccco3)nc(Nc3ccc(OC)cc3)n2)cc1,-21.2,-4.2,28.0,77.2*
COc1ccc(O)c(/C=N/NC(=O)c2cc(=O)[nH]c3ccccc23)c1,55.4,nt,nt,nt
CCOc1ccc(OCC)c(S(=O)(=O)N2CCC(C)CC2)c1,23.8,3.4,5.3,2.1
O=C(CN1CCN(c2ncccn2)CC1)N1CCN(C(c2ccccc2)c2ccccc2)CC1,nt,-6.0,-18.0,98.5*
Nc1nc(N)c(N=Nc2ccc(Cl)cc2)c(=O)[nH]1,20.8,8.4,-18.9,-5.9
CCCCN1C(=O)c2ccc(C(=O)NCCN3C(=O)S/C(=C\c4cccnc4)C3=O)cc2C1=O,76.3*,6.7,-10.1,31.1
O=C(/C=C/c1ccc(Cl)cc1)NCc1ccco1,34.0,-1.4,-3.1,51.0*
